# KB-V1 MDR tox: KB-V1 MDR subline cytotoxicity; KB-V1 MDR cells viability, CellTiter-Glo, 72 h; Potency, µM (highest dose often 46.1 µM), hits mostly cytotoxic; actives 3.4% (n = 400,000); AID 1347076; further: on the % scale 0 is the no-effect control and ±100 the full control effect; nearly all actives have a fitted effect of over 60% in size
#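 Cytotoxicity via CellTiter-Glo luminescence after 72 h compound exposure at 37 degrees C. Cells: drug-selected KB-V1 line, DMEM phenol-red free plus 10% FBS. Compounds tested at multiple concentrations; normalized data fitted to concentration-effect curves.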
# SW480 rerep: inducers of DNA re-replication in SW480 colon cancer cells. Potency, µM (titrated, usually from 46.1 µM), without a hit: at the highest dose re-replication activation, hits mostly activators. actives 1.8% (n = 340,000). SW480 DNA re-replication, Hoechst DNA content imaging, 48 h; further: % of control where 0% means no effect; nearly all actives have a fitted effect of over 55% in size
#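 Hoechst fluorescence of nuclei (405 nm excitation, 500-530 nm emission) measured by plate-scanning imager after 48 hr compound exposure at 37 C; re-replication scored as increased number of nuclei with elevated intensity.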
# KB-3-1 cytotox: kills parental KB-3-1 adenocarcinoma cells; KB-3-1 viability, CellTiter-Glo ATP luminescence, 72 h; Potency, µM (top dose mostly 46.1 µM), usual class: cytotoxic; actives 1.4% (n = 400,000); further: on the % scale 0 is the no-effect control and ±100 the full control effect; nearly all actives have a fitted effect of over 60% in size
#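 Cells are dispensed, compounds pinned in, plates held at 37 °C for 72 h, then CellTiter-Glo is added and luminescence read after 10 minutes. Cell line: parental KB-3-1 in phenol-red-free DMEM, 10% FBS.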
# MCF10A rereplic: DNA re-replication induction in MCF 10a cells; MCF 10A DNA re-replication, Hoechst nuclear intensity, 48 h; AID 624296; Potency, µM (doses to about 46.1 µM), for inactives: at the highest dose activity, positive = re-replication, actives largely listed as activators; actives 2.9% (n = 350,000); further: % of control where 0% means no effect; nearly all actives have a fitted effect of over 50% in size
# ELG1 repair inh: ELG1-dependent DNA repair inhibition; HEK293T ELG1-luciferase reporter, luminescence, 16 h; DNA damage induced by 5-fluorouridine; Potency, µM (highest dose often 46.1 µM), inactives show at the top dose activity change, negative = inhibition, most hits filed as inhibitors; actives 2.3% (n = 330,000); further: on the % scale 0 is the no-effect control and ±100 the full control effect; nearly all actives have a fitted effect of over 55% in size
#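 Luminescence from the luciferase reporter, measured 30 min after ONE-Glo reagent at room temperature, was the read-out. Beforehand, 2,000 cells per well were exposed for 16 hr at 37 °C to 5-fluorouridine together with compound or vehicle.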
# An asterisk follows results filed as active; i = inactive; ? = inconclusive; . = no result given; ! = a repeat was not active; [ ] = another dose, or the depositor's remark. Shown are actives, neighbours in structure and some others; about 8.1% of the full set was active somewhere. The call rests on the fitted dose curve; in most records, active means well fitted curve in the direction sought with a large enough effect; inconclusive means small, poorly fitted or top-dose-only effect, or another doubt; inactive means no such curve, though single readings can be large; an effect the other way counts as inactive or inconclusive. Potency means the concentration at half of the fitted maximal effect.
SMILES,KB-V1 MDR tox,SW480 rerep,KB-3-1 cytotox,MCF10A rereplic,ELG1 repair inh
CC(C)=CCOc1c2ccoc2c(OCC=C(C)C)c2oc(=O)ccc12,i,6%,i,?,23µM*
COc1ccc(O[C@H]2C=C[C@@H](c3ccccc3)O[C@@H]2COC(=O)CC/C(C)=N/O[C@@H](C)c2cn([C@H](CO)Cc3ccccc3)nn2)cc1,.,23%,.,-1%,?
Cc1cc(NCc2ccccc2)nc(-c2ccccc2O)n1,16µM*,-4%,?,?,-4%
CCOC(=O)c1cc(NC(=O)c2ccc(F)cc2)c(=O)n2c1oc1ccc(Cl)cc12,i,.,i,.,.
CCN(CC)c1ccc(N=Nc2nn(C)c(C)c2[N+](=O)[O-])cc1,i,1%,i,11%,?
O=C(O)c1cc(/C=C/c2ccc(N3CCOCC3)cc2)nc2ccccc12,10µM*,1%,i,7%,?
CC(C)NC(=O)C1(C#N)C=C1c1ccccc1 (centres undefined),?,.,8.2µM*,.,.
O=C(Nc1cccc(NC(=O)c2ccccc2Cl)c1)c1ccc([N+](=O)[O-])o1,?,?,?,3.7µM*,23µM*
O=C(Nc1cnccn1)Nc1ccccc1Cl,9.2µM*,10%,?,-2%,?
COc1ccc(NC(=S)N(CCN(C)C)C(C)c2ccco2)cc1Cl (centres undefined),23µM*,-15%,i,29%,-5%
CCN(CC(=O)Nc1c(F)cccc1F)C(=O)C1CCN(c2ncnc3sc(C)c(C)c23)CC1,13µM*,3%,i,17%,?
CC(=O)Nc1ccc(Nc2ncnc3c2cnn3-c2cccc(C)c2)cc1,16µM*,-9%,i,8%,?
Cc1ccc(C(=O)N2CCN(Cc3nc4sc5c(c4c(=O)[nH]3)CCCC5)CC2)cc1,16µM*,-4%,?,0%,-7%
COc1cccc(CC(=O)N2CCN(S(=O)(=O)c3ccc(Br)cc3)CC2)c1,i,-3%,i,10%,6%
CCOC(=O)C1CCCN(C(=O)c2cc3c(-c4cccc(OC)c4)nn(C)c3s2)C1 (centres undefined),6.5µM*,?,?,6.5µM*,12µM*
CCCCNC(=S)N(C)/N=C/c1ccccc1F,i,-6%,i,-1%,7%
COc1ccc(Cn2c(C(=O)O)c(CNCc3ccc(C)o3)c3ccc(OC)cc32)cc1,i,.,8.2µM*,.,.
N#Cc1nc(-c2ccc(F)cc2)oc1NCc1cccc2c1OCO2,i,-16%,i,-1%,15%
COc1ccc(CN2CCN(C(=O)c3ccc4nc(N5CCOCC5)sc4c3)CC2)c(OC)c1OC,?,-1%,i,-43%,21µM*
Cc1onc(-c2c(F)cccc2Cl)c1C(=O)Nc1nc2ccccc2[nH]1,?,?,?,2%,?
CCC(C)(C)NC(=O)C(c1sccc1C)N(Cc1ccco1)C(=O)c1csnn1 (centres undefined),i,-8%,i,5%,-14%
CC1CCC/C=C/C(=O)c2c(O)cc(O)cc2CC(=O)O1 (centres undefined),?,?,10µM*,1µM*,8.2µM*
Cc1cc(-c2ccc([N+](=O)[O-])cc2)cc(C)n1,i,-14%,i,-17%,.
CC(=O)N[C@@H](Cc1ccc(OC(F)(F)F)cc1)C(=O)O,?,-13%,i,-1%,-1%
CCn1cc2nc(SCC(=O)Nc3ccc(OC)cc3OC)n(Cc3ccc(OC)cc3)c(=O)c2n1,?,7.3µM*,?,3.3µM*,-11%
SMILES,KB-V1 MDR tox,SW480 rerep,KB-3-1 cytotox,MCF10A rereplic,ELG1 repair inh
Cn1nc(-c2ccccc2)c(C(O)c2ccc(Cl)cc2)c1Cl (centres undefined),i,-2%,i,428%[0.0737 µM],-4%
COc1ccccc1NCC(O)Cn1c2ccccc2c2ccccc21 (centres undefined),i,?,i,?,?
COc1ccccc1NC(=O)c1ccc([N+](=O)[O-])o1,i,7.3µM*,?,?,.
Cc1nc(C)c(-c2csc(NCc3ccco3)n2)s1,?,8%,i,4%,?
COC(=O)c1c(NC(=O)Cn2nc(C(F)F)cc2C(F)F)sc(C)c1C,i,-4%,i,6%,?
O=C(Cc1ccc(N2CCNC2=O)cc1)N1CCCC(Nc2cccc(F)c2)C1 (centres undefined),?,?,4.1µM*,3.7µM*,?
COc1ccccc1-c1ccc2c(c1)C(C)(Cc1cc(Cl)ccc1C(F)(F)F)C(=O)N2 (centres undefined),21µM*,.,?,.,.
O=C(Nc1cccc2ccccc12)c1ccc([N+](=O)[O-])s1,i,?,i,?,16µM*
O=c1cc(N2CCc3ccccc3C2)[nH]c(=O)n1-c1ccc(Cl)cc1,i,2%,i,10%,?
N#C/C(=C\C=C\c1ccccc1)C(=O)NCc1ccco1,i,?,i,?,-14%
COc1ccc(-c2nnc(SCC(=O)Nc3ncc(C)s3)n2-c2ccccc2)cc1OC,?,16µM*,21µM*,13µM*,21µM*
O=C(NNC(=O)c1cc(-c2ccccc2)nc2ccccc12)Nc1cccc(Cl)c1,?,-4%,i,12µM*,?
COc1ccccc1CNC(=O)CCn1nc(C)c2c(C)n(-c3ccccc3)nc2c1=O,i,.,i,.,.
CN(Cc1ccccc1)Cc1nc2c(c(=O)n(C)c(=O)n2C)n1Cc1ccc(F)cc1,9.2µM*,4%,i,10%,18µM*
COc1ccc(/C=C/C(=O)c2ccc3c4c(cccc24)CC3)cc1OC,16µM*,?,?,18µM*,?
O=C(NCC1CCCCC1)c1ccccc1[N+](=O)[O-],i,-3%,i,1%,-14%
CCn1c2ccccc2c2nnc(SCC(=O)NC(CC(C)C)C(=O)OC)nc21 (centres undefined),5.2µM*,0%,i,1%,-19%
CCSc1nc(N)c(C#N)c(-c2ccccc2Cl)c1C#N,21µM*,-12%,i,?,?
Cc1onc(-c2c(Cl)cccc2Cl)c1C(=O)N1CCN(c2ccc(F)cc2)CC1,i,?,i,?,-13%
CCOC(=O)c1c(C)[nH]c(C)c1C(=O)COC(=O)c1c(OC)cccc1OC,i,-8%,i,8%,-19%
O=C(COC(=O)c1ccc(C(F)(F)F)cc1)Nc1cccc(S(=O)(=O)N2CCCCC2)c1,i,13%,i,0%,9%
COc1cccc(CN2CCN(CC(=O)Nc3ccccc3Cl)CC2)c1,i,1%,i,6%,13µM*
Cc1cccc(-c2noc(CN(C)C(=O)COc3ccccc3)n2)c1,i,27%,i,-2%,-6%
O=C(O[C@@H]1OC2COC(=O)c3cc(O)c(O)c(O)c3-c3c(cc(O)c(O)c3O)C(=O)O[C@@H]([C@H]1O)[C@@H]2O)c1cc(O)c(O)c(O)c1,i,-31%,i,-6%,-14%
Cc1ccc2c(c1)C(=O)C(=O)N2Cc1ccc(Br)cc1,?,18µM*,i,?,?

# Screens (PubChem)
